This note sets out measurements from PMC5700166.

Residue numbers refer to the chain shown, from its start.

Assay in all cases: protein-binding microarray (PBM); PBM: ~300 nM protein, 6 mM HEPES pH 7.8, 80 mM KCl, 0.5 mM EDTA, 0.5 mM EGTA, 6% glycerol, 35 ng/ul poly-dIdC, 1% milk, 1 h, room temperature; Ap Aiptasia and Nv Nematostella (sea anemones) / Co Capsaspora / Aq Amphimedon (sponge) / Dm Drosophila / Hu human; RHD is the Rel homology domain; high values mean tight binding
Conditions in all cases: dsDNA, one strand shown

One experiment deals with T1, GST-Ap-NF-kB RHD (Exaiptasia pallida (Aiptasia), UniProt A0A913YAJ5 2-422).
T1 sequence: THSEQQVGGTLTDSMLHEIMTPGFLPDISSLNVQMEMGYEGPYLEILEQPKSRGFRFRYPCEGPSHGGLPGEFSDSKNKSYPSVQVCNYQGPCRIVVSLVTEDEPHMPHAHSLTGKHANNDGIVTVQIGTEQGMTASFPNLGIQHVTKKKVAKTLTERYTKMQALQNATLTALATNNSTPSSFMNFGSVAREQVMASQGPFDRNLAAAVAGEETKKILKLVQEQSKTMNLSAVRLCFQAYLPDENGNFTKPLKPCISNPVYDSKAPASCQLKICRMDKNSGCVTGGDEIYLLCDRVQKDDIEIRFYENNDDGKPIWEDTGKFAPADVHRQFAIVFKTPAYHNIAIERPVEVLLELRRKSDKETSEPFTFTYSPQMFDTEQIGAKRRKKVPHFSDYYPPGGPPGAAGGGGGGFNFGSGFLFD

The target in experiment [1] is T2, GST-Nv-NF-kB (Cys allele) (Nematostella vectensis, UniProt E5G601 2-411).
T2 sequence: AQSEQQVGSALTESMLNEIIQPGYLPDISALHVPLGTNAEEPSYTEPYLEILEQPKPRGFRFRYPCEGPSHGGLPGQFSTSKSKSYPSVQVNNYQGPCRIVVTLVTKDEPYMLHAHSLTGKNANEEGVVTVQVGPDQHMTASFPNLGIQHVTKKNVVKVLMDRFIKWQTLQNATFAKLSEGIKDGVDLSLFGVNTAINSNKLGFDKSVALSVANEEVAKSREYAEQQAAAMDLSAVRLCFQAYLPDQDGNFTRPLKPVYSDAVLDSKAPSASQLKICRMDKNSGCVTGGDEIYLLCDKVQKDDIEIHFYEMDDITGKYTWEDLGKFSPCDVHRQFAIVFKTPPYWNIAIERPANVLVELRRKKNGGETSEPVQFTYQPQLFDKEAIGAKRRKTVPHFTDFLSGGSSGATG

For experiment [2], the target named is T3, GST-Nv-NF-kB (Ser allele) (Nematostella vectensis, UniProt A7UNT2 2-411).
T3 sequence: T2 sequence with Q21R, C66S, S207N, E215Q, V217A, E225K, A268E, D399E

Another experiment deals with T4, GST-Co-NF-kB (Capsaspora owczarzaki, UniProt F1ARL5 200-546).
T4 sequence: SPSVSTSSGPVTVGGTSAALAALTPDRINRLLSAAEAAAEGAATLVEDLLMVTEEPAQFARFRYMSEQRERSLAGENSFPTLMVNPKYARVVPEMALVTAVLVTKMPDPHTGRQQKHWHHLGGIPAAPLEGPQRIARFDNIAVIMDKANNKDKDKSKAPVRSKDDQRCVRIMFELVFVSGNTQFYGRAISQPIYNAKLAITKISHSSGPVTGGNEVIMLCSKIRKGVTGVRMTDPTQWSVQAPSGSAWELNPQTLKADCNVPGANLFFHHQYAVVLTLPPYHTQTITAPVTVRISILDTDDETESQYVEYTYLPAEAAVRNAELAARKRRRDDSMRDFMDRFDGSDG

The target in a further experiment is T5, GST-Dm-Relish (Drosophila melanogaster, UniProt Q94527 99-473).
T5 sequence: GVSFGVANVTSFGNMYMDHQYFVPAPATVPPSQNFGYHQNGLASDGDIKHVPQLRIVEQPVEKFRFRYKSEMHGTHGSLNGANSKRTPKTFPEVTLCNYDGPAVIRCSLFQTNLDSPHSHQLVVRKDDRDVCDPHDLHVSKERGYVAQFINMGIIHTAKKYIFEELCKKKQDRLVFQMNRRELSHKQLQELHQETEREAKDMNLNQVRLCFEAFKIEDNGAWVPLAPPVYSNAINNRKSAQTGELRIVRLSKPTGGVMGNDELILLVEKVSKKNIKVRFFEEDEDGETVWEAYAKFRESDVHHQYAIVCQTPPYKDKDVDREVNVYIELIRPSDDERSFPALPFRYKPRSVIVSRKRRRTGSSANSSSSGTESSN

The target of another experiment is T6, GST-Aq-NF-kB (Amphimedon queenslandica, UniProt A9Y5G7 2-389).
T6 sequence: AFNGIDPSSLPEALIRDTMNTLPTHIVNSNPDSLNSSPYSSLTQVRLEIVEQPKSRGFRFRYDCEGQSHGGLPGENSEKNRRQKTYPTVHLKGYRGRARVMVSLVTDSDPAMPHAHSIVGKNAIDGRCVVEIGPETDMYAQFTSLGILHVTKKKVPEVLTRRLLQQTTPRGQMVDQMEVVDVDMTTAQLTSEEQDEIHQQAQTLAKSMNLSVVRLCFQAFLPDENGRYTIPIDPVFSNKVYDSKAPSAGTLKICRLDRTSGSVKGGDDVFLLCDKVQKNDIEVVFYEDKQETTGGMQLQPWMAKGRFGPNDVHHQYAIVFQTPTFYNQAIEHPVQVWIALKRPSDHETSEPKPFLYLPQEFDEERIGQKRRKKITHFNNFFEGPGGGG

In a further experiment the target is GST-Hu-p50 (Homo sapiens, UniProt P19838 7-356).
GST-Hu-p50, sequence (P19838 7-356): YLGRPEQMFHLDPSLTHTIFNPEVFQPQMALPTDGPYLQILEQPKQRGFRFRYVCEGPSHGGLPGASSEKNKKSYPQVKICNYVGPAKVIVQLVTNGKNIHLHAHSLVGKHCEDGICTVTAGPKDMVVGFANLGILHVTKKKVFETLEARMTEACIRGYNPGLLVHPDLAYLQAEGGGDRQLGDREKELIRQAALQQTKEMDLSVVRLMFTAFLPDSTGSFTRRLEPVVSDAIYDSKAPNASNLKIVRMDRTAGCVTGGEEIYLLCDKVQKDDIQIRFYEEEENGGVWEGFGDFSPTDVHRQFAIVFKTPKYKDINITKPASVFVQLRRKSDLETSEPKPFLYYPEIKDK

On to “CCGATTAACATCAAGGGGTTCCCTGATGTTAATCGGGTCTTGATTCGCTTGACGCTGCTG”, for which the binding signal was found to be 4.99 z-score with GST-Ap-NF-kB RHD; 3.32 z-score in experiment [1]; 2.15 z-score in experiment [2]; 2.13 z-score in the experiment with GST-Co-NF-kB; 9.46 z-score in the experiment with GST-Dm-Relish; 5.11 z-score in the experiment with GST-Aq-NF-kB. This sequence also returned a binding signal in the experiment with GST-Hu-p50 of 3.25 z-score.

Take “CCGATTAACATCACATTCCCCCCTGATGTTAATCGGGTCTTGATTCGCTTGACGCTGCTG”: the binding signal with GST-Ap-NF-kB RHD stood at 6.91 z-score; in experiment [1] it was 6.39 z-score; in experiment [2], 6.97 z-score; with GST-Co-NF-kB it was 8.44 z-score; with GST-Dm-Relish, 4.58 z-score; with GST-Aq-NF-kB it was 5.7 z-score. Also, the binding signal with GST-Hu-p50 stood at 5.73 z-score.

“CCGATTAACATCAGGGGATGTACTGATGTTAATCGGGTCTTGATTCGCTTGACGCTGCTG”: the binding signal in the experiment with GST-Ap-NF-kB RHD came to 4.43 z-score; in experiment [1], 4.79 z-score; in experiment [2] it was 5.58 z-score; with GST-Co-NF-kB, 3.02 z-score; in the experiment with GST-Dm-Relish, 9.92 z-score; with GST-Aq-NF-kB it was 5.33 z-score. The sequence further returned a binding signal with GST-Hu-p50 of 4.4 z-score.

On to “CCGATTAACATCAGGGGGGTACCTGATGTTAATCGGGTCTTGATTCGCTTGACGCTGCTG”, for which the binding signal came out at 5.8 z-score in the experiment with GST-Ap-NF-kB RHD; 3.31 z-score in experiment [1]; 3.85 z-score in experiment [2]; 4.86 z-score with GST-Co-NF-kB; 5.81 z-score with GST-Dm-Relish; 5.74 z-score in the experiment with GST-Aq-NF-kB. The binding signal with GST-Hu-p50 was found to be 4.26 z-score.

With “CCGATTAACATCAAAGCCCCCCCTGATGTTAATCGGGTCTTGATTCGCTTGACGCTGCTG”, the binding signal with GST-Ap-NF-kB RHD was determined as 5.97 z-score; in experiment [1] it was 4.23 z-score; in experiment [2], 4.62 z-score; with GST-Co-NF-kB, 4.66 z-score; in the experiment with GST-Dm-Relish, 6.01 z-score; with GST-Aq-NF-kB, 5.12 z-score. In the experiment with GST-Hu-p50, this sequence came in with a binding signal of 4.63 z-score.

As to “CCGATTAACATCAAGGGTATTCCTGATGTTAATCGGGTCTTGATTCGCTTGACGCTGCTG”, the binding signal in the experiment with GST-Ap-NF-kB RHD stood at 5.29 z-score; in experiment [1], 5.81 z-score; in experiment [2], 4.65 z-score; with GST-Co-NF-kB, 1.17 z-score; with GST-Dm-Relish, 7.04 z-score; with GST-Aq-NF-kB, 5.86 z-score. The sequence further displayed a binding signal in the experiment with GST-Hu-p50 of 4.55 z-score.

Take “CCGATTAACATCACAAAAGCCCCTGATGTTAATCGGGTCTTGATTCGCTTGACGCTGCTG”: the binding signal with GST-Ap-NF-kB RHD amounted to 6.25 z-score; in experiment [1] it was 8.09 z-score; in experiment [2], 7.4 z-score; with GST-Co-NF-kB it was 1.08 z-score; in the experiment with GST-Dm-Relish it was 6.85 z-score; with GST-Aq-NF-kB it was 7.27 z-score. Further, in the experiment with GST-Hu-p50, the binding signal was found to be 6.34 z-score.

For the sequence “CCGATTAACATCAGAATTACCCCTGATGTTAATCGGGTCTTGATTCGCTTGACGCTGCTG”, the binding signal with GST-Ap-NF-kB RHD was found to be 4.43 z-score; in experiment [1] it was 5.36 z-score; in experiment [2], 5.04 z-score; in the experiment with GST-Co-NF-kB, 5.87 z-score; with GST-Dm-Relish it was 2.94 z-score; with GST-Aq-NF-kB it was 5.49 z-score. In the experiment with GST-Hu-p50, this sequence came in with a binding signal of 4.69 z-score.

With “CCGATTAACATCAGGGGGGATTATGATGTTAATCGGGTCTTGATTCGCTTGACGCTGCTG”, the binding signal with GST-Ap-NF-kB RHD is 8.28 z-score; in experiment [1], 6.89 z-score; in experiment [2], 7.27 z-score; with GST-Co-NF-kB, 7.08 z-score; with GST-Dm-Relish, 6.91 z-score; in the experiment with GST-Aq-NF-kB, 6.21 z-score. The binding signal in the experiment with GST-Hu-p50 was 6.82 z-score.
